Values joined by “and” are separate entries in the source; they are usually repeats but may differ in a detail not shown here. Equal entries are not always repeated. A structure can be active in one record and inactive in another. Active and inactive are the calls of the source. Rule for the calls: active = hit-call score of the fitted dose curve at least 0.9, where 1 is the maximum; inactive = score below 0.9.
Key:
[1] = read-out: Matrix Metallopeptidase 1 (MMP1), MMP1 (gene 4312); experiment: BSK_MyoF_MMP1: BioMAP Diversity Plus: MyoF Assay for Matrix Metallopeptidase 1 (MMP1) Biomarker Activity (AID 2284268); conditions: primary human lung fibroblasts
Summary of the method: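 Cells: human lung fibroblasts. Exposure: 24 h chemical dosing. Detection: ELISA for MMP1. Analysis: upward fitting against DMSO negative control.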

[2] = read-out: TIMP metallopeptidase inhibitor 1 (TIMP1), TIMP1 (gene 7076); experiment: BSK_MyoF_TIMP1: BioMAP Diversity Plus: MyoF Assay for TIMP metallopeptidase inhibitor 1 (TIMP1) Biomarker Activity (AID 2284269); conditions: primary human lung fibroblasts
Summary of the method: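 Primary human lung fibroblasts, MyoF multiplex system; chemical exposure 24 h; TIMP-1 by ELISA; positive fitting direction vs DMSO control.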

[3] = read-out: Matrix Metallopeptidase 1 (MMP1), MMP1 (gene 4312); experiment: BSK_BF4T_MMP1: BioMAP Diversity Plus: BF4T Assay for Matrix Metallopeptidase 1 (MMP1) Biomarker Activity (AID 2284270); conditions: primary human bronchial epithelial cells with fibroblasts
Summary of the method: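 MMP-1 quantified by ELISA in primary human bronchial epithelial/dermal fibroblast co-cultures, 24 hours post-dosing, with DMSO as baseline; parallel sulforhodamine B staining (560 nm) tracks overt cytotoxicity.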

[4] = read-out: Matrix Metallopeptidase 3 (MMP3), MMP3 (gene 4314); experiment: BSK_BF4T_MMP3: BioMAP Diversity Plus: BF4T Assay for Matrix Metallopeptidase 3 (MMP3) Biomarker Activity (AID 2284271); conditions: primary human bronchial epithelial cells with fibroblasts
Summary of the method: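 MMP-3 level read by ELISA after 24 h chemical exposure of bronchial epithelial cell/dermal fibroblast co-cultures, fitted upward relative to DMSO. Parallel cultures stained with 0.1% SRB after TCA fixation gauge overt cytotoxicity.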

[5] = read-out: Tissue plasminogen activator (tPA), PLAT (gene 5327); experiment: BSK_BF4T_tPA: BioMAP Diversity Plus: BF4T Assay for Tissue plasminogen activator (tPA) Biomarker Activity (AID 2284272); conditions: primary human bronchial epithelial cells with fibroblasts
Summary of the method: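 tPA level quantified by ELISA at 24 h post-treatment in bronchial epithelial/dermal fibroblast co-cultures, gain of signal scored against DMSO baseline. Parallel cultures stained with 0.1% SRB (560 nm) to flag overt cytotoxicity.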

[6] = read-out: Plasminogen Activator Inhibitor-1 (PAI1), SERPINE1 (gene 5054); experiment: BSK_BF4T_PAI1: BioMAP Diversity Plus: BF4T Assay for Plasminogen Activator Inhibitor-1 (PAI1) Biomarker Activity (AID 2284273); conditions: primary human bronchial epithelial cells with fibroblasts
Summary of the method: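 PAI-1 levels quantified by ELISA 24 h post-dosing in bronchial epithelial cell plus dermal fibroblast cultures. Signal gain referenced to DMSO baseline. Sulforhodamine B total-protein staining of parallel wells checked cytotoxicity.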

[7] = BSK_BF4T_SRB: Viability Assessment in the BioMAP Diversity Plus: BF4T Assay (AID 2284274); conditions: primary human bronchial epithelial cells with fibroblasts;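 for AC50: measured 24 h after compound addition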
Summary of the method: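 Cytotoxicity measured as total protein: cells fixed with 10% TCA, stained with 0.1% SRB, read at 560 nm. Bronchial epithelial/dermal fibroblast co-culture, 24 h after dosing, with positive-direction fitting relative to DMSO.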

[8] = read-out: urokinase Plasminogen Activator (uPA), PLAU (gene 5328); experiment: BSK_BF4T_uPA: BioMAP Diversity Plus: BF4T Assay for urokinase Plasminogen Activator (uPA) Biomarker Activity (AID 2284275); conditions: primary human bronchial epithelial cells with fibroblasts
Summary of the method: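 uPA levels measured by ELISA at 24 hours in BF4T cultures (bronchial epithelial cells plus dermal fibroblasts) and compared with DMSO; cytotoxicity tracked in parallel cultures by sulforhodamine B staining.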

[9] = read-out: Matrix Metallopeptidase 9 (MMP9), MMP9 (gene 4318); experiment: BSK_BF4T_MMP9: BioMAP Diversity Plus: BF4T Assay for Matrix Metallopeptidase 9 (MMP9) Biomarker Activity (AID 2284276); conditions: primary human bronchial epithelial cells with fibroblasts
Summary of the method: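 MMP-9 levels were measured by ELISA after 24 h exposure of bronchial epithelial cell/dermal fibroblast co-cultures, with DMSO as baseline. Parallel cultures were stained with 0.1% SRB after TCA fixation, read at 560 nm, to flag overt cytotoxicity.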

[10] = read-out: Interleukin-8 (IL8), CXCL8 (gene 3576); experiment: BSK_IMphg_IL8: BioMAP Diversity Plus: IMphg Assay for Interleukin-8 (IL8) Biomarker Activity (AID 2284277); conditions: primary human endothelial cells with macrophages
Summary of the method: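 IL-8 levels were measured by ELISA 24 h after dosing in primary human venular endothelial cell–macrophage cultures, referenced to DMSO; parallel SRB staining monitored overt cytotoxicity.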

C[C@@H]1C[C@H]2[C@@H]3CCC4=CC(=O)C=C[C@]4(C)[C@@]3(F)[C@@H](O)C[C@]2(C)[C@@]1(O)C(=O)COP(=O)(O)O
outcome [1]: inactive
AC50 [2]: 562 nM (active)
outcome [2]: inactive
outcome [3]: inactive
outcome [4]: inactive
outcome [5]: inactive
outcome [6]: inactive
outcome [7]: inactive
outcome [8]: inactive
outcome [9]: inactive
AC50 [10]: 309 nM (active) and 884 nM (active)

FC(F)(I)C(F)(F)C(F)(F)C(F)(F)C(F)(F)C(F)(F)I
outcome [1]: inactive
AC50 [2]: 7.01 µM (active) [middle of 5 runs]
AC50 [3]: 23.4 µM (active) [middle of 5 runs]
AC50 [4]: 19.3 µM (active) [middle of 4 runs]
outcome [4]: inactive
AC50 [5]: 7.56 µM (active) [middle of 5 runs]
AC50 [6]: 19.3 µM (active) [middle of 5 runs]
AC50 [7]: 21.9 µM (active) [middle of 5 runs]
AC50 [8]: 14.4 µM (active) [middle of 5 runs]
AC50 [9]: 18.9 µM (active) [middle of 5 runs]
AC50 [10]: 47.1 µM (active) [middle of 4 runs]
outcome [10]: inactive

OCCC(F)(F)C(F)(F)C(F)(F)C(F)(F)C(F)(F)C(F)(F)F
outcome [1]: inactive
outcome [2]: inactive
outcome [3]: inactive
outcome [4]: inactive
outcome [5]: inactive
outcome [6]: inactive
outcome [7]: inactive
outcome [8]: inactive
outcome [9]: inactive
outcome [10]: inactive

CCCCCCCCCCCCCC[N+](C)(C)C
AC50 [2]: 3320 nM (active)

C=C(C)C(=O)OCCC(F)(F)C(F)(F)C(F)(F)C(F)(F)C(F)(F)C(F)(F)F
outcome [1]: inactive
outcome [2]: inactive
outcome [3]: inactive
outcome [4]: inactive
outcome [5]: inactive
outcome [6]: inactive
outcome [7]: inactive
outcome [8]: inactive
outcome [9]: inactive
outcome [10]: inactive

OCCC(F)(F)C(F)(F)C(F)(F)C(F)(F)C(F)(F)C(F)(F)C(F)(F)C(F)(F)F
outcome [1]: inactive
AC50 [2]: 13.1 µM (active) and 9.78 µM (active)
outcome [3]: inactive
outcome [4]: inactive
AC50 [5]: 8.17 µM (active) and 7.72 µM (active)
AC50 [6]: 23.8 µM (active) and 18.6 µM (active)
AC50 [7]: 27.2 µM (active) and 34.7 µM (active)
AC50 [8]: 30 µM (active) and 17.7 µM (active)
AC50 [9]: 28 µM (active) and 16.3 µM (active)
AC50 [10]: 30 µM (active) and 44.7 µM (active)

NCC(F)(F)C(F)(F)C(F)(F)C(F)(F)C(F)(F)C(F)(F)C(F)(F)F
outcome [1]: inactive
outcome [2]: inactive
outcome [3]: inactive
outcome [4]: inactive
outcome [5]: inactive
outcome [6]: inactive
outcome [7]: inactive
outcome [8]: inactive
outcome [9]: inactive
outcome [10]: inactive

Source: PubChem BioAssay (EPA / NIEHS)
